Assay results taken from the supplement of paper PMC8285479.
Where a name gives a salt, the structure may show the parent alone. ± gives the standard deviation of the averaged measurements. Whole data set: some 1,900 compounds, median “normalised cell viability (NPI; 0 = phenylarsine oxide control, 1 = DMSO control)” near 1, cut for the lowest 2% near 0.039. The full list was thinned out, with the lowest values kept by preference.

Test system: NCI-H1944
Assay: normalised cell viability (NPI; 0 = phenylarsine oxide control, 1 = DMSO control) (fraction of DMSO control); NCI-H1944 is a non-small cell lung cancer line; higher = more viable cells (less compound toxicity)
Details: 6 days
[1] = glucocorticoid arm: hydrocortisone 2.75 uM co-treatment, compound 1 µM
[2] = glucocorticoid arm: hydrocortisone 2.75 uM co-treatment, compound 5 µM
[3] = glucocorticoid arm: hydrocortisone 2.75 uM pre-treated 2 days and continued, compound 1 µM
[4] = glucocorticoid arm: hydrocortisone 2.75 uM pre-treated 2 days and continued, compound 5 µM
[5] = glucocorticoid arm: vehicle, compound 1 µM
[6] = glucocorticoid arm: vehicle, compound 5 µM
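Further: CTB read-out in 384-well plates, triplicate wells, NPI normalised per plate against 1 µM phenylarsine oxide (0) and 0.1% DMSO (1) controls.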

SMILES	normalised cell viability [1]	normalised cell viability [2]	normalised cell viability [3]	normalised cell viability [4]	normalised cell viability [5]	normalised cell viability [6]
COc1cc2nccc(Oc3ccc(NC(=O)Nc4ccc(F)cc4F)c(F)c3)c2cc1OC	1.05 ± 0.011	1.06 ± 0.01	1.037 ± 0.0058	1.04 ± 0.021	1.003 ± 0.0063	1.013 ± 0.0058
COc1ncc(-c2ccc3nccc(-c4ccnnc4)c3c2)cc1NS(=O)(=O)c1ccc(F)cc1F	0.264 ± 0.0058	0.231 ± 0.027	0.365 ± 0.025	0.249 ± 0.02	0.0495 ± 0.0081	0.0214 ± 0.0013
Nc1ncnc2c1ncn2[C@@H]1O[C@@H]2COP(=O)(O)O[C@H]2[C@H]1O [Adenosine 3',5'-cyclic monophosphate]	0.986 ± 0.014	0.9813 ± 0.007	0.998 ± 0.011	0.965 ± 0.019	0.991 ± 0.016	0.9797 ± 0.0074
NCc1c[nH]c(=S)n1[C@H]1CCc2c(F)cc(F)cc2C1 [Nepicastat (SYN-117) HCl]	0.9937 ± 0.006	1	1.01 ± 0.022	0.98 ± 0.017	0.9937 ± 0.0085	0.9913 ± 0.0051
C=CC(=O)Nc1cc(Nc2nccc(-c3cn(C)c4ccccc34)n2)c(OC)cc1N(C)CCN(C)C	0.891 ± 0.003	0.842 ± 0.022	0.944 ± 0.015	0.916 ± 0.034	0.789 ± 0.028	0.762 ± 0.045
CC[C@@H]1SC2(CCN(C)CC2)NC1=O	1.02	1.01 ± 0.011	1.03 ± 0.029	1.02 ± 0.011	1.013 ± 0.0058	1.01 ± 0.012
CC(C)[C@H](NC(=O)OCc1ccccc1)C(=O)N[C@H](C=O)Cc1ccccc1	0.989 ± 0.011	0.987 ± 0.041	0.997 ± 0.0052	1.03 ± 0.085	1 ± 0.0087	1 ± 0.013
O=C(N[C@@H](Cc1ccccc1)C(=O)CCl)OCc1ccccc1 [Z-L-Phe chloromethyl ketone]	1.03 ± 0.01	0.028 ± 0.0044	1.02 ± 0.016	1.075 ± 0.0071	1.03 ± 0.01	0.149 ± 0.086
Cc1ccc(S(=O)(=O)N[C@@H](Cc2ccccc2)C(=O)CCl)cc1 [N-p-Tosyl-L-phenylalanine chloromethyl ketone]	0.9977 ± 0.0032	1.01 ± 0.028	0.868 ± 0.25	1.02 ± 0.015	1.007 ± 0.0058	0.691 ± 0.057
CC1=C(C(=O)OC2CCCCC2)C(c2ccc([N+](=O)[O-])cc2)C2=C(CC(C)(C)CC2=O)N1 (configuration not stated)	1.03 ± 0.025	1.02 ± 0.023	1.03 ± 0.015	1.02 ± 0.026	1.017 ± 0.0058	1.003 ± 0.0058
C/C=C1\C(=O)C[C@H]2[C@@H]3CCC4=CC(=O)CC[C@]4(C)[C@H]3CC[C@]12C [(Z)-Guggulsterone]	0.9933 ± 0.0015	0.98 ± 0.031	0.994 ± 0.02	0.964 ± 0.029	0.9953 ± 0.0035	0.9887 ± 0.0091
O=C(c1ccc(Cl)cc1)N1CCN(c2ccc([N+](=O)[O-])c3ncccc23)CC1	1.01 ± 0.013	1.01 ± 0.027	0.992 ± 0.014	0.996 ± 0.014	0.997 ± 0.015	1 ± 0.021
CN(C)C(=O)C(CCN1CCC(O)(c2ccc(Cl)cc2)CC1)(c1ccccc1)c1ccccc1 [Loperamide HCl]	1.02 ± 0.026	0.893 ± 0.035	1.047 ± 0.0058	0.984 ± 0.012	1.017 ± 0.0058	0.919 ± 0.0099
OC1(c2ccc(Cl)cc2)CCN(Cc2c[nH]c3ccccc23)CC1	0.972 ± 0.021	0.852 ± 0.052	1.003 ± 0.0061	1.04 ± 0.086	0.9753 ± 0.0065	0.988 ± 0.01
O=C(CCCN1CCC(O)(c2ccc(Cl)cc2)CC1)c1ccc(F)cc1 [Haloperidol]	0.996 ± 0.013	0.93 ± 0.023	1.01	1.01 ± 0.025	0.9843 ± 0.0035	0.985 ± 0.002
CN(C)C(=O)C(CCN1CCC(O)(c2ccc(Cl)cc2)CC1)(c1ccccc1)c1ccccc1 [Loperamide hydrochloride]	0.9953 ± 0.0042	0.405 ± 0.032	1.017 ± 0.0058	0.87 ± 0.29	1	0.0171 ± 0.0045
Nc1nc2[nH]cnc2c(=S)[nH]1 [Thioguanine]	0.931 ± 0.0046	0.423 ± 0.024	0.9813 ± 0.0011	0.754 ± 0.04	0.9133 ± 0.0051	0.119 ± 0.011
Cc1[nH]c2ccccc2c1CCNCc1ccc(/C=C/C(=O)NO)cc1 [Panobinostat (LBH589)]	0.00703 ± 0.0011	0.00134 ± 0.00097	0.00592 ± 0.0022	0.00214 ± 0.0018	0.00625 ± 0.001	9e-05 ± 0.00045
Cc1[nH]c2ccccc2c1C1=C(NCCc2ccc(F)cc2)C(=O)N(C)C1=O	0.964 ± 0.019	0.962 ± 0.053	0.988 ± 0.011	0.973 ± 0.021	0.977 ± 0.007	0.9803 ± 0.0047
CC(C)N(CCCNC(=O)Nc1ccc(C(C)(C)C)cc1)C[C@H]1O[C@@H](n2ccc3c(N)ncnc32)[C@H](O)[C@@H]1O	1.003 ± 0.0058	1.07 ± 0.025	0.984 ± 0.0053	1.04 ± 0.01	1.002 ± 0.0068	1.002 ± 0.0076
CCOC(=O)[C@]12CC1/C(=N\O)c1ccccc1O2 (some centres not stated)	1.017 ± 0.0058	1.01 ± 0.024	1.007 ± 0.0058	1.02	0.997 ± 0.013	1.002 ± 0.0068
C[N+](C)(C)CCO.[Br-] [Choline bromide]	1.017 ± 0.0058	1 ± 0.019	1.017 ± 0.0058	1.02	0.995 ± 0.0078	0.998 ± 0.014
CC(C(=O)Nc1cccc(/N=C/c2c(O)ccc3ccccc23)c1)c1ccccc1 (configuration not stated) [Salermide]	0.999 ± 0.014	1.01 ± 0.02	0.9942 ± 0.0055	1 ± 0.035	0.9967 ± 0.0083	1.002 ± 0.01
O=C(c1ccc(F)cc1)N1CCCC(c2nc(-c3ccc(F)cc3)no2)C1 (configuration not stated)	1.03 ± 0.015	1.023 ± 0.0058	1.02 ± 0.011	1.013 ± 0.0058	1.01	1.001 ± 0.0078
Cn1ncnc1[C@H]1c2n[nH]c(=O)c3cc(F)cc(c23)N[C@@H]1c1ccc(F)cc1	0.996 ± 0.012	0.934 ± 0.028	1.01 ± 0.017	1.05 ± 0.015	0.436 ± 0.0095	0.28 ± 0.016
CCN(CC)CCCC(C)Nc1ccnc2cc(Cl)ccc12 (configuration not stated) [Chloroquine diphosphate]	1 ± 0.015	0.752 ± 0.026	1.001 ± 0.009	0.963 ± 0.04	0.9793 ± 0.0076	0.947 ± 0.013
CCN(CC)CCCC(C)Nc1c2ccc(Cl)cc2nc2ccc(OC)cc12 (configuration not stated) [Quinacrine dihydrochloride]	0.999 ± 0.021	0.00304 ± 0.0019	1.01 ± 0.023	1.01 ± 0.014	0.995 ± 0.014	0.00159 ± 0.0012
